Shown are actives, neighbours in structure and some others; about 1.6% of the full set was active somewhere.
PPC-1+TRAIL kill: kills PPC-1 cancer cells in the presence of TRAIL; AID 1443; cell killing (% activity), % at 4 µM or 5 µM; PPC-1 cells + TRAIL, ATPLite viability luminescence; 0.41% of 220,000 active;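 active = cell killing above 50% in the first pass at 4 µM, then a duplicate retest at 5 µM averaging 50% or more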;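 also: plate controls were cells with TRAIL plus DMSO for no effect and medium-only wells lacking cells for full effect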
STAT1 blocker: STAT1 signaling inhibition. NIH 3T3 STAT1-luciferase reporter, IFN-gamma, luminescence. 0.35% of 200,000 active. inhibition, % at 5.5 µM;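 active = inhibition above a set limit, the mean inhibition across all tested compounds plus 3 SD, cut at about 34% in these data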;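 also: 0% = IFN-gamma with DMSO and 100% = IFN-gamma with 300 µM nifuroxazide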
STAT3 inh-1: reduces IL-6 driven STAT3 reporter signal | U3A cells, IL-6 STAT3-luciferase reporter, luminescence; host cell line lacks STAT1 | inhibition, % at 5.5 µM | 0.89% of 190,000 active | AID 862;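 active = inhibition above the mean inhibition across all screened compounds plus 3 SD, cut at about 44% in these data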;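 also: 0% = DMSO only wells and 100% = 100 µM nifuroxazide control wells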
C8 TRAIL sens: caspase-8 TRAIL sensitization; NB7+C8 cells + TRAIL, ATPlite viability luminescence; inhibition (viability loss, TRAIL sensitization), % at 10 µM; 1% of 360,000 active; AID 624354;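 active = compounds causing at least 50% loss of cell viability in the single-dose screen, relative to plate controls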
Platelet DG rel: platelet dense granule release activity. human platelet-rich plasma, SFLLRN dense granule ATP release, luminescence. inhibition, %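 (compounds screened at 7.5 µM in platelet-rich plasma)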. 0.22% of 300,000 active. AID 1663;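 active = mean replicate score, as percent of positive control, at or above 50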
STAT3 inh-2: STAT3 inhibition, confirmation assay; shares compounds with STAT3 inh-1; U3A cells, IL-6 STAT3 luciferase reporter, luminescence; cell line lacks STAT1; inhibition, % at 5.7 µM; 45% of 1,200 active; AID 1265;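 active = inhibition above the hit cutoff computed for the primary STAT3 screen, cut at about 44% in these data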;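 also: 0% = IL-6 plus DMSO and 100% = IL-6 plus nifuroxazide control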
NFkB inh STAT3ct: NF-kappaB inhibition in STAT3 inhibitor counter-screen | shares compounds with STAT3 inh-1 | HEK293T NF-kB luciferase reporter, TNF-alpha induced | inhibition, % at 5.7 µM | 36% of 1,200 active | AID 1308;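 active = inhibition above the mean of solvent-only control wells plus 3 SD, cutoff set per campaign, cut at about 13% in these data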;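 also: 0% = TNF-alpha with DMSO and 100% = TNF-alpha with MG high control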
STAT1 inh STAT3c: STAT1 inhibition in STAT3 inhibitor counter-screen; shares compounds with STAT3 inh-1; AID 1317; inhibition, % at 5.7 µM; 27% of 1,200 active; NIH 3T3 STAT1-luciferase reporter, IFN-gamma induced, luminescence;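 active = inhibition above the mean plus 3 SD of solvent-only control wells, limit set per screening run, cut at about 16% in these data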;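 also: 0% = DMSO with IFN-gamma and 100% = nifuroxazide control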
* marks the source's active call; other numbers are inactive results; nt = no result shown.

SMILES	PPC-1+TRAIL kill	STAT1 blocker	STAT3 inh-1	C8 TRAIL sens	Platelet DG rel	STAT3 inh-2	NFkB inh STAT3ct	STAT1 inh STAT3c
Clc1ccc(OCc2nc(-c3ccccn3)no2)c(Br)c1	45	-8	57*	52*	5	13	-16	-124
Cc1cc(NC(=O)c2cc(-c3ccco3)on2)nn1Cc1ccc(Cl)cc1	5	-2	63*	30	-10	58*	13*	-8
CCOC(=O)c1cnc(Nc2nc3ccccc3o2)nc1CN1CCN(c2ccccc2)CC1	nt	3	1	nt	nt	nt	nt	nt
COc1ccccc1C(=O)Nc1nnc(-c2ccco2)s1	24	-41	4	26	-7	nt	nt	nt
CC(=O)Nc1ccc(Nc2cc(C)nc3c(-c4ccccc4)cnn23)cc1	29	-56	55*	17	nt	-2	-57	-150
c1ccc(-c2cnc(-c3ccccc3)nc2)cc1	-2	-24	54*	75*	-19	26	2	-68
N#Cc1nc(N2CCCC2)nc(N2CCCC2)n1	23	7	56*	12	-3	56*	28*	6
O=C(Nc1ccc(S(=O)(=O)N2CCN(Cc3ccccc3)CC2)cc1)c1cnccn1	3	21	82*	21	-7	75*	25*	23*
O=C1C(C=Nc2ccccc2O)=C(O)c2ccccc21	24	2	49*	46	13	-57	-30	-11
COc1ccc([C@H]2N[C@]3(CCCN(Cc4ccc(C)cc4)C3=O)[C@H]3C(=O)N(Cc4ccccc4)C(=O)[C@@H]23)cc1	nt	nt	nt	-8	nt	nt	nt	nt
Cc1ccc(S(=O)(=O)N2C[C@H]3C(=O)C[C@@H](c4ccccc4)N(S(=O)(=O)c4ccc(C)cc4)[C@H]3C[C@H]2c2ccccc2Cl)cc1	nt	nt	nt	4	nt	nt	nt	nt
COc1ccc(-n2c(-c3ccc(Br)cc3)c[n+]3c2SC(C)C3)cc1 (centres undefined)	10	17	46*	24	2	41	-5	22*
Cc1c(C(=O)NCc2ccc3c(c2)OCO3)sc(=O)n1Cc1ccc(-c2ccccc2)cc1	nt	nt	nt	-5	nt	nt	nt	nt
COC(=O)c1ccc(C(=O)N2CCCC(C)(C(=O)NS(=O)(=O)C3CC3)C2)cc1 (centres undefined)	nt	nt	nt	3	nt	nt	nt	nt
CC(C)Oc1ccc(C(=O)Nc2ccc(N(C)C)cc2)cc1	26	-10	54*	43	-10	35	-9	-36
c1ccc2oc(C3=NNC(=NC4CC4)SC3)cc2c1	15	-19	57*	34	6	23	-19	-54
CSc1ccc(Cn2c(C)c(C(=O)NCc3ccc4c(c3)OCO4)sc2=O)cc1	nt	nt	nt	-3	nt	nt	nt	nt
Cc1ccc(C(=O)/C=C\Nc2ccc(C)c(C)c2)cc1	31	-39	6	31	-23	nt	nt	nt
COc1ccc(NC(=O)C2=Cc3ccccc3OC2)cc1	17	20	58*	21	-4	24	-32	-109
COc1ccc(Nc2cc(Nc3cc(OC)c(OC)c(OC)c3)ncn2)cc1	nt	nt	nt	-1	13	nt	nt	nt
C[C@@H](c1ccccc1)N1C[C@H](COCc2ccccc2)Oc2cc(N3CC[C@@H](O)C3)ccc2S1(=O)=O	nt	nt	nt	0	nt	nt	nt	nt
CCCS(=O)(=O)NC(=O)C1(C)CCN(C(=O)COc2ccccc2)C1 (centres undefined)	nt	nt	nt	-16	nt	nt	nt	nt
CC(C)c1cc(C(N)=O)c(NC(=O)c2cccc(COc3ccc(Cl)cc3)c2)s1	10	34*	63*	13	-6	32	8	11
CC(=O)c1ccc(N2CCN(C(=S)Nc3ccc(Oc4ccccc4)cc3)CC2)cc1	1	18	78*	7	-5	61*	20*	12
COCCNc1nc(Nc2ccc(C(=O)OC)cc2)c2sccc2n1	nt	nt	nt	-5	nt	nt	nt	nt
SMILES	PPC-1+TRAIL kill	STAT1 blocker	STAT3 inh-1	C8 TRAIL sens	Platelet DG rel	STAT3 inh-2	NFkB inh STAT3ct	STAT1 inh STAT3c
CC(C)Cn1c(N)c(C(=O)COC(=O)CCc2nc3ccccc3c(=O)[nH]2)c(=O)n(C)c1=O	nt	nt	nt	-16	nt	nt	nt	nt
CCNC(=S)Nc1ccc2c(c1)c(=O)n(C)n2-c1ccc(C(C)(C)C)cc1	nt	nt	nt	29	nt	nt	nt	nt
Cc1ccc(C)c(C(=O)COC(=O)c2cccc(N3C(=O)c4c(C)nc5ccccc5c4C3=O)c2)c1	65*	-11	50*	57*	-9	45*	29*	44*
O=C(NCC(=O)N1CCN(C(c2ccccc2)c2ccccc2)CC1)c1ccccc1Br	nt	nt	nt	6	nt	nt	nt	nt
O=[N+]([O-])c1ccc(O)c(C=Nc2ccc3c(c2)OCCO3)c1	36	-12	44*	-3	-9	-21	-16	-41
CCN1/C(=C/c2cc[n+](CCCS(=O)(=O)[O-])c3ccccc23)Sc2ccccc21	3	1	4	-2	-3	nt	nt	nt
Cc1sc2ncnc(N3CCN(CCOc4ccc(Cl)cc4)CC3)c2c1C	15	22	76*	12	-6	77*	25*	20*
Cc1ccc(-c2nc3cc(N)ccc3o2)cc1Br	nt	nt	nt	24	5	nt	nt	nt
CCOc1ccc(-c2nc(-c3ccccc3C)no2)cc1	39	-24	46*	nt	3	14	-20	-119
CC(/C=N\NC(=O)Cn1c(C)nc2ccccc21)=C\c1ccccc1	14	20	70*	28	5	69*	15*	17*
O=C(Nc1ccccc1N1CCCC1)c1ccc([N+](=O)[O-])o1	nt	nt	nt	22	-22	nt	nt	nt
O=C(O)c1ccc(CN2C[C@@H](CO)O[C@@H](n3cnc4c(NCc5ccco5)ncnc43)C2)cc1	nt	nt	nt	-6	nt	nt	nt	nt
O=C1NC(=O)C2(CCCc3c([N+](=O)[O-])cccc32)N1 (centres undefined)	nt	nt	nt	-4	nt	nt	nt	nt
O=C(O)COc1ccc(-c2nccc(-c3ccccn3)n2)cc1	25	15	47*	18	-3	38	15*	0
CN1\C(=C/C=C/C=C/C=[N+](C)C)C(C)(C)c2ccccc21	4	31	54*	11	43	34	2	29*
CCOC(=O)N=Nc1c(O)n(CC(=O)OC)c2ccccc12	15	3	11	-1	1	nt	nt	nt
CC(=O)N1CCN(c2ccc(NCc3ccc(C)s3)cc2)CC1	10	-4	14	4	-4	nt	nt	nt
Cc1noc(C)c1C(=O)N1CCCC(C)(C(=O)NS(=O)(=O)C2CC2)C1 (centres undefined)	nt	nt	nt	-15	nt	nt	nt	nt
Cc1cc(C=C2C(=O)c3ccccc3C2=O)c(C)n1-c1ccccc1	5	13	75*	78*	10	13	6	-19
COc1ccccc1C(=O)NCc1ccc(-c2nc3ccccc3s2)cc1	32	9	51*	-3	-4	-17	9	-81

Screening results (PubChem BioAssay)
